High-throughput results from PubChem BioAssay.
Shown are actives, neighbours in structure and some others; about 1.4% of the full set was active somewhere.
E coli Lon inh – inhibits E. coli Lon protease. P0A9M0. purified E. coli Lon protease, fluorescence polarization. inhibition, % at 7.94 µM. 360,000 tested, 0.42% active; in the data active = inhibition above about 13%, passing the limit was not always enough;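 note: 0% = enzyme with probe and DMSO and 100% = no enzyme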
GLD-1 RNA inh – GLD-1-TGE RNA interaction inhibition (C. elegans); Q17339; inhibition, % at 5.96 µM; 320,000 tested, 0.44% active; purified GLD-1 + fluorescein TGE RNA, fluorescence polarization; AID 2280;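 active = percent inhibition above a per-plate cutoff, the plate mean of test compounds plus 3 SD, cut at about 30% in these data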;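 note: 0% = DMSO wells with GLD-1 and probe and 100% = wells lacking GLD-1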
MCL1-BIM inh – MCL1-BIM-BH3 interaction inhibition (human); AID 2057; 320,000 tested, 0.68% active; GST-MCL1 / FITC-Bim-BH3 fluorescence polarization; inhibition, % at 10.9 µM; Q07820;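 active = inhibition above the mean inhibition of all tested compounds plus 3 SD, set per campaign, cut at about 40% in these data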;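 note: 0% = DMSO wells and 100% = unlabeled Bim-BH3 peptide control; higher means more loss of mP so more displacement of Bim peptide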
BCLXL inh – blocks human Bcl-xL binding to Bim BH3 peptide; AID 2129; 320,000 tested, 0.7% active; GST-Bcl-xL / FITC-Bim BH3 peptide fluorescence polarization; inhibition, % at 10.9 µM;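 active = inhibition above the mean of all tested compounds plus 3 SD, cutoff set per campaign, cut at about 30% in these data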;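 note: 0% = DMSO wells and 100% = unlabeled Bim-BH3 peptide competitor; inhibitors lower millipolarization by displacing the labeled peptide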
Target sequence (Q07817 whole entry, looked up): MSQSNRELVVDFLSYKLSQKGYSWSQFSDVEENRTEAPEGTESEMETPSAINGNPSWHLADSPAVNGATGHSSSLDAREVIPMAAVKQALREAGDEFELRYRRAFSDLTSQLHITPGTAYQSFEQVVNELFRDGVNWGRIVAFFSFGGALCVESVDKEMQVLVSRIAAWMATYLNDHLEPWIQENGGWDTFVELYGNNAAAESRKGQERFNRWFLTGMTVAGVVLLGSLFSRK
MEX-5 binding – C. elegans MEX-5 TCR-2 RNA binding activity. Q9XUB2. MEX-5/FITC-TCR2 RNA binding, fluorescence polarization; hits give low values. activity score (negative = inhibition of binding), % at 10 µM. 300,000 tested, 0.38% active. AID 1832;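 active = inhibition past about -25% in most replicates, and total fluorescence under double the plate's negative control median, limit read from the data; inconclusive = replicates evenly split on the limit, or fluorescence at least double controls; inactive = too little inhibition in most replicates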;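 note: 0% = DMSO and -100% = 5 µM competing unlabeled TCR2 RNA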
Target sequence (Q9XUB2 whole entry, looked up): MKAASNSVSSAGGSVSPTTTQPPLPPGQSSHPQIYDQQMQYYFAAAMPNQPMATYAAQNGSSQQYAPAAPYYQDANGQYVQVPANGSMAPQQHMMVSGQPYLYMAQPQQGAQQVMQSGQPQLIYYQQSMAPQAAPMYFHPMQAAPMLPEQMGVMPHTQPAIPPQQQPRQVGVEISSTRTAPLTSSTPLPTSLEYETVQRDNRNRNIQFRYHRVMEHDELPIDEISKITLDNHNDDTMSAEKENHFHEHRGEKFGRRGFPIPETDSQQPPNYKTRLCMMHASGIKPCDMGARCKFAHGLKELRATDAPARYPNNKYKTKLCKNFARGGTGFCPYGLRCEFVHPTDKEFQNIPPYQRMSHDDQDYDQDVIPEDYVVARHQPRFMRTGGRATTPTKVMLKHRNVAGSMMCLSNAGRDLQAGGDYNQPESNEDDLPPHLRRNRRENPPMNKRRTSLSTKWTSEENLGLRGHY
BCLXL inh confirm – counter-screen for MCL1 inhibitors: confirmation of human Bcl-xL inhibitors | shares compounds with MCL1-BIM inh | GST-Bcl-xL / FITC-Bim BH3 peptide FP binding | inhibition, % at 10.9 µM | 1,700 tested, 54% active | AID 2166;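 active = inhibition above a cutoff equal to the mean inhibition of all tested compounds plus 3 SD, cut at about 30% in these data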;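 note: 0% = DMSO wells and 100% = unlabeled Bim BH3 control peptide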
MCL1 inh confirm – MCL1-BIM-BH3 interaction inhibition, confirmation | GST-MCL1 / FITC-Bim-BH3 fluorescence polarization | inhibition, % at 10.9 µM | shares compounds with MCL1-BIM inh | 1,700 tested, 61% active;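 active = inhibition above the average of all tested compounds plus 3 SD, cut at about 40% in these data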;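 note: 0% = DMSO wells and 100% = unlabeled Bim-BH3 control peptide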
GLD-1 TGE cf – confirmation of C. elegans GLD-1 TGE RNA binding inhibitors; shares compounds with GLD-1 RNA inh; GLD-1/FL-TGE RNA fluorescence polarization, biochemical; inhibition, % at 5.96 µM; 550 tested, 10% active;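 active = average inhibition across triplicates above the hit cutoff set in the primary screen, cut at about 32% in these data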;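 note: 0% = GLD-1 with RNA probe and DMSO and 100% = wells lacking GLD-1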
E coli Lon conf – confirmation of E. coli Lon protease inhibitors; AID 602230; shares compounds with E coli Lon inh; 1,400 tested, 31% active; inhibition, % at 7.94 µM; purified E. coli Lon, fluorescence polarization; in the data active = inhibition above about 16%;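 note: 0% = enzyme with probe and DMSO and 100% = no enzyme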
An asterisk follows results filed as active; u = inconclusive; x = no result shown; + = active, no number.

SMILES | E coli Lon inh | GLD-1 RNA inh | MCL1-BIM inh | BCLXL inh | MEX-5 binding | BCLXL inh confirm | MCL1 inh confirm | E coli Lon conf | others
O=C(NCc1ccc2[nH]c3c(c2c1)CCCC3)c1ccc(S(=O)(=O)N2CCOCC2)cc1 | 2.1 | 5.4 | -3.7 | 3.1 | 2.2 | x | x | x
O=c1oc2ccccc2nc1/C=C(\O)c1ccccc1 | -5.1 | 10.1 | 6.0 | 3.1 | 9.8 | x | x | x
CC1(OC(=O)c2ccco2)C(=O)C=C2C=C(c3ccc(C#N)cc3)OC=C2C1=O (configuration not stated) | x | 13.1 | 19.4 | 12.1 | -19.8 | x | x | x
CCCCC1OC23CCCCC2C(C#N)(C#N)C1(C#N)C(=N)O3 (configuration not stated) | 26.4* | 83.4* | 127.0* | 103.3* | -8.2 | 7.3 | 2.5 | 4.3
Cc1cc2cc(C=C(C#N)C#N)c(Cl)nc2cc1C | 88.8* | 162.9* | + | 193.2* | -2.9 | 27.1 | 26.8 | 38.9*
Cc1ccc(N(CC(=O)N2CCCC2)S(C)(=O)=O)cc1C | 12.7 | -1.3 | -6.2 | 5.0 | 0.9 | x | x | x
CC(=O)c1c2c3c(c(Br)ccc3n(C)c1=O)C(=O)c1ccccc1-2 | 49.7* | 57.3* | 63.8* | 67.4* | -4.3 | 41.8* | 42.7* | 21.4*
c1ccc2c(c1)CCCN2Cc1nnnn1CC1CCCO1 (configuration not stated) | 73.5* | 107.5* | 196.0* | 161.9* | -14.3 | 102.0* | 124.0* | 34.9*
COc1ccc2c3c(cccc13)C(=O)N(O)C2=O | 37.7* | 27.6 | 69.2* | 68.9* | -0.8 | 67.0* | 77.0* | 86.7*
COc1cc([C@@H]2[C@H]3CNCC=C3C(C#N)=C(N)C2(C#N)C#N)ccc1OC(C)C | -62.3 | -20.6 | -12.7 | -1.2 | -8.3 | x | x | x
O=C(COC(=O)COc1cccc(C(F)(F)F)c1)Nc1ccc(N2CCOCC2)cc1 | -2.6 | -4.0 | 2.1 | 2.4 | x | x | x | x
Cc1ccccc1N1C(=O)c2cccc3c(N(C)CCO)ccc(c23)C1=O | 124.3* | 166.6* | + | 181.1* | u | 121.1* | 157.1* | 83.9*
O=C(Nc1nccs1)c1ccc(-c2ccc(Cl)cc2)o1 | 6.9 | -2.2 | 1.8 | 1.1 | -3.8 | x | x | x
COc1ccccc1N1C(=O)c2cccc3c(N(C)CCO)ccc(c23)C1=O | 175.6* | 171.5* | + | 183.0* | 4.0 | 128.4* | 151.8* | 76.1*
N#Cc1ccc(Oc2cccc3cccnc23)c([N+](=O)[O-])c1 | 101.4* | 125.4* | 177.4* | 149.7* | -6.1 | 33.0* | 50.8* | 13.2
O=C(O)c1[nH]c2ccccc2c1C(c1cc(Cl)cc([N+](=O)[O-])c1O)c1c(C(=O)O)[nH]c2ccccc12 | 28.1* | 9.4 | 50.6* | 12.5 | -61.3* | 10.2 | 27.2 | 19.5*
COc1ccc(NC(=O)Nc2ccc([N+](=O)[O-])cc2)cn1 | 19.5* | 46.1* | 71.0* | 68.2* | -7.9 | 38.2* | 53.3* | 1.5
COCCCNC(=O)/C(C#N)=C/c1c(N2CCN(c3cccc(Cl)c3)CC2)nc2c(C)cccn2c1=O | 2.4 | -6.1 | 7.4 | 9.7 | 0.7 | x | x | x
COc1ccc(C2(C)NC(=O)N(CC(=O)NC(C)c3ccc(CC(C)C)cc3)C2=O)cc1 (configuration not stated) | 1.9 | -5.3 | 0.5 | 0.3 | -1.0 | x | x | x
O=C1C2C3C=CC(C4CC34)C2C(=O)N1/N=C/c1ccc(-c2ccc(F)cc2[N+](=O)[O-])o1 (configuration not stated) | 18.6* | 55.2* | 83.9* | 74.1* | -5.8 | 19.9 | 29.9 | 71.1* | GLD-1 TGE cf=-8.0
CCOC(=O)CSc1nnc(-c2cc(OC)c(OC)c(OC)c2)o1 | -1.0 | -0.3 | -0.7 | 2.3 | 1.8 | x | x | x
CN1C(=O)NC(c2ccccc2[N+](=O)[O-])C2=C1CCCC2=O (configuration not stated) | + | + | + | + | -79.8* | 154.2* | 176.7* | +
O=C(Cc1ccccc1F)Nc1nc2ccccc2[nH]1 | -2.8 | 2.1 | -8.0 | -0.7 | -3.6 | x | x | x
CNC(=O)/C=C1\NC(C)(C)Cc2ccccc21 | -0.9 | -4.3 | -3.2 | 1.4 | 2.0 | x | x | x
COc1ccccc1N1CCN(c2ccc3c(c2)S(=O)(=O)c2cccc(C(=O)NCc4ccc(F)cc4)c2C3=O)CC1 | -1.3 | x | x | x | x | x | x | x
SMILES | E coli Lon inh | GLD-1 RNA inh | MCL1-BIM inh | BCLXL inh | MEX-5 binding | BCLXL inh confirm | MCL1 inh confirm | E coli Lon conf | others
O=C(NCc1cc(C(F)(F)F)ccc1Cl)c1cccc2c1C(=O)c1ccc(N3CCC(N4CCCCC4)CC3)cc1S2(=O)=O | -73.2 | x | x | x | x | x | x | x
COc1ccccc1N(CC(=O)NC1CCCCC1)C(=O)c1csnn1 | 5.0 | 6.4 | 0.1 | 1.9 | 2.2 | x | x | x
COC(=O)c1ccccc1NC1=C/C(=N\S(=O)(=O)c2cccs2)c2ccccc2C1=O | -2.5 | 4.1 | 5.5 | 2.1 | -1.5 | x | x | x
CCCCC1OC23CCCCC2C(C#N)(C(=N)O3)C1(C#N)C#N (configuration not stated) | 25.3* | 53.8* | 78.1* | 77.8* | 0.8 | 14.3 | 26.6 | 0.3 | GLD-1 TGE cf=-6.2
CCOc1cc(/C=C2\CCCc3c2nc2ccccc2c3C(=O)O)ccc1OC | 114.9* | 144.7* | 165.7* | 142.6* | -16.3 | 15.4 | 11.7 | 66.2*
Cn1nc([N+](=O)[O-])c(C(C#N)c2nc3ccccc3n2C)c(Cl)c1=O (configuration not stated) | 22.0* | 50.6* | 91.4* | 79.3* | -28.3* | 84.2* | 90.0* | 32.5*
Cc1ccc(NC(=O)CS(=O)CC(=O)Nc2ccccc2-c2ccc(C)o2)cc1 (configuration not stated) | 114.2* | 65.8* | 88.3* | 72.2* | 0.7 | 10.0 | 8.8 | 0.2 | GLD-1 TGE cf=5.8
COc1cc2c(c(OC)c1O)C(=O)CO2 | -0.6 | 1.0 | 9.8 | 4.9 | 1.2 | x | x | x
N#CC1(C#N)C(c2ccccc2)OC23CCCCC2C1(C#N)C(=N)O3 (configuration not stated) | 30.2* | 102.0* | 177.5* | 132.2* | -48.6* | 17.4 | 15.8 | 40.9*
CCOC(=O)NC(=O)c1cn(Nc2ccccc2C(F)(F)F)c(=O)[nH]c1=O | -1.0 | -2.8 | -4.1 | -2.7 | 0.4 | x | x | x
O=C(N/N=C/c1sc(=O)[nH]c1-[n+]1ccc2ccccc2c1)c1ccccc1[O-] | 133.5* | 164.6* | 178.3* | 156.0* | -13.7 | 30.8* | 32.2 | 48.2*
